# Screens from PubChem BioAssay.
# IL1B NFkB pot: enhances IL-1B driven NFkB nuclear translocation; 94,000 compounds, 0.3% hits; HUVEC IL-1B NFkB p65 nuclear translocation imaging; AID 819; activation, % at 2 µM;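 active = activation above 40%, about the mean plus 3 SD, also judged a hit on visual image review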;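 also: percent activation is computed from the nuclear over cytoplasmic p65 intensity ratio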
# PTPN22 act: LYP (human) phosphatase activation | Q9Y2R2 | recombinant LYP, DiFMUP fluorescence; 0 = plate median, 100 = signal doubled | activation, % at 2 µM | 96,000 compounds, 0.11% hits | AID 697;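 active = activation at 2 µM above a set limit, the mean plus 5 SD, cut at about 37% in these data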
# NFkB transloc inh: blocks IL-1B driven NFkB nuclear translocation in HUVEC cells; HUVEC IL-1B NFkB p65 nuclear translocation imaging; inhibition, % at 2 µM; 94,000 compounds, 0.43% hits; AID 796;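 active = inhibition above about 30% together with a positive call from visual inspection of the well image, limit read from the data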;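 also: nuclear over cytoplasmic p65 intensity ratio measured by imaging; 0% = IL-1B stimulated DMSO wells and 100% = unstimulated DMSO wells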
# PTPN22 inh 2: inhibitors of human LYP (PTPN22) phosphatase; recombinant LYP catalytic domain, DiFMUP fluorescence; AID 640; 96,000 compounds, 0.21% hits; inhibition, % at 2 µM; Q9Y2R2;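 active = inhibition at 2 µM at or above a set limit, the screen mean plus 3 SD, cut at about 24% in these data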;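 also: 0% = DMSO with enzyme and 100% = enzyme fully blocked by orthovanadate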
# IL1B cytotox: HUVEC cytotoxicity counter-screen, IL-1B stimulated | HUVEC cell count loss, Hoechst imaging | 94,000 compounds, 0.41% hits | cell count reduction, % at 2 µM | AID 845;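 active = cell count reduction more than 3 SD above the screen-wide mean, cut at about 70% in these data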;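 also: normalized per plate to untreated control cells as the no-loss baseline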
# LYP act confirm: confirmation of human LYP phosphatase activators; activation, % at 2 µM; AID 1031; Recombinant LYP, DIFMUP fluorescence, activation; zero set by plate's median compound well; shares compounds with PTPN22 act; 100 tested, under 10 active; call rule not given here
# * = called active by the depositor; x = no result given. Sampled rows, rich in hits. Any-hit rate of the full collection: about 1.3%.
SMILES,IL1B NFkB pot,PTPN22 act,NFkB transloc inh,PTPN22 inh 2,IL1B cytotox,LYP act confirm
O=C(NC(=S)N(CCCCO)C1CCCCC1)c1sc2ccccc2c1Cl,-3,0,3,4,14,x
Cc1ccc2oc(C(Cl)(Cl)Cl)cc(=O)c2c1,-7,9,7,-6,-12,x
CCn1cc(C(=O)NCc2ccccc2)c(=O)c2cc(F)c(N3CCN(C(=O)c4ccco4)CC3)cc21,7,11,-7,-8,-14,x
CCN1C(=O)C2C(c3cccc(F)c3)NC(CC)(C(=O)OC)C2C1=O (stereo unspecified),20,42*,-20,-42,-22,7
CC(=O)N1c2c(cc(Br)cc2S(=O)(=O)NCC2COc3ccccc3O2)CC1C (stereo unspecified),11,38*,-11,-33,10,-3
O=C(c1cc(-c2ccccn2)nc2c(Cl)cccc12)N1CCN(C(=O)C2CCCO2)CC1 (stereo unspecified),27,45*,-27,-46,-4,-3
CCc1onc(C)c1C(=O)Nc1cc(C)ccc1OC,5,40*,-6,-44,-2,-4
COc1cccc(/C=C/C(=C2\C(=O)N(c3ccccc3)N=C2C)c2ccc(Br)cc2)c1OC,-3,-8,3,10,-5,x
O=C1CC(C2CCCO2)C(=O)N1c1ccccc1 (stereo unspecified),5,0,-5,-1,-21,x
COc1cccc(/C=N/NC(=O)c2ccccc2N(Cc2ccccc2)S(=O)(=O)c2ccccc2)c1OC,-4,-7,4,11,12,x
COc1ccc(C(=O)N2CCc3cc(OC)c(OC)cc3C2c2cccc([N+](=O)[O-])c2)cc1OC (stereo unspecified),-5,39*,5,-35,2,-8
CCOC(=O)C(Oc1ccc2c(-c3ccc(OC)cc3)cc(=O)oc2c1C)c1ccccc1 (stereo unspecified),5,44*,-5,-38,0,-10
O=S1(=O)CC(O)C(N2CCCCC2)C1 (stereo unspecified),19,2,-19,-4,2,x
COC(=O)Cc1c(O)ccn(Cc2cccc3ccccc23)c1=O,-11,5,11,-2,-18,x
COc1ccc(NS(=O)(=O)Cc2ccccc2Cl)cn1,-7,-4,7,5,-8,x
CC1CCN(c2ncnc3nc[nH]c23)CC1,15,42*,-15,-43,-9,-1
C/C(CC1CC2=C(CC1(C)C)C(C)(C)CCC2)=N\NC(N)=S (stereo unspecified),x,-20,x,21,x,x
O=C1c2ccccc2C(=O)N1c1n[nH]c(CCc2ccccc2)n1,15,43*,-15,-49,-26,-4
COc1ccc(C(=O)NCCCN2CCOCC2)cc1OC,-4,44*,4,-41,-37,6
CC(Sc1ccc(Cl)cc1)C(=O)NCc1cccnc1 (stereo unspecified),13,37*,-13,-38,-10,6
CN(c1ccc(C(=O)N2CCCCC2)cc1)S(C)(=O)=O,9,5,-9,-1,12,x
CC1=NN(c2ccc(C(=O)OC(C)C)cc2)C(=O)/C1=C\C=C\c1ccco1,28,-10,-28,6,-85,x
CSc1nc2sc3c(c2c(=O)n1C)CCC(C)C3 (stereo unspecified),2,-11,-2,8,-30,x
COc1ccccc1NC(=O)Cc1noc(CSc2nnc(C)s2)n1,18,46*,-18,-50,10,-2
CC(=O)Nc1nc(C2COc3ccccc3O2)cs1 (stereo unspecified),3,41*,-4,-38,-20,2
SMILES,IL1B NFkB pot,PTPN22 act,NFkB transloc inh,PTPN22 inh 2,IL1B cytotox,LYP act confirm
Cc1cccc(NC(=O)CCSc2nncn2C)c1,-10,5,10,-13,-49,x
CCOC(=O)CSCc1c(C#N)c2ccccc2n1C,14,40*,-14,-42,-30,4
CCOC(=O)C1=CN(c2cccc(F)c2)C=C(C(=O)OCC)C1c1cc(OC)c(O)c([N+](=O)[O-])c1,5,-11,-5,16,-8,x
CCC1CCc2c(sc3nc(SCC(=O)NCc4ccco4)n(-c4ccccc4)c(=O)c23)C1 (stereo unspecified),4,-2,-4,1,-12,x
Cc1ccccc1OCC(=O)OC(C)CN1CCN(C)CC1 (stereo unspecified),3,48*,-3,-47,-8,4
NC(=O)c1nc(N2CCOCC2)nc(N2CCOCC2)n1,6,41*,-6,-42,5,6
